PNC assembly inh – High Content Assay for Compounds that inhibit the Assembly of the Perinucleolar Compartment; PC3M PTB-GFP, PNC prevalence imaging, 16 h; hits give low values; 140,000 tested, 3.1% active; activity change (PNC), negative = inhibition, % at 10 µM;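 active = readout at or below -70, meaning at least 70% loss of cells showing the perinucleolar compartment, a nuclear body marking cancer cells; inconclusive = readout between -30 and a set limit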;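 note: plate controls were DMSO wells for no effect and camptothecin positive control wells for full effect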
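PC3M cells stably expressing PTB-GFP, 750–1000 cells/well, treated 16 h at 37 °C with compound (23 nl of library stock), in duplicate. After paraformaldehyde fixation and Hoechst stain, imaged at 20x; PNC prevalence scored by image analysis.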
HPGD inh – qHTS Assay for Inhibitors of HPGD (15-Hydroxyprostaglandin Dehydrogenase); 15-hydroxyprostaglandin dehydrogenase [NAD(+)] (Homo sapiens), P15428; purified HPGD, NADH fluorescence kinetic, PGE2 substrate; Potency, µM, for inactives: at the top dose activity change, negative = inhibition, usual class: inhibitors; 150,000 tested, 4.3% active; note: potency is the fitted concentration of half-maximal effect
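NADH formation kinetics: reaction with 30 uM PGE2 and 1 mM NAD+ (final), 20 nM enzyme, Tris-HCl pH 8 with Tween 20, after 15 min compound preincubation at room temperature. Fluorescence change, last versus first of five reads.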
ALDH1A1 inh – qHTS Assay for Inhibitors of Aldehyde Dehydrogenase 1 (ALDH1A1); Aldehyde dehydrogenase 1A1 (Homo sapiens), P00352; Purified ALDH1A1, NADH fluorescence, propionaldehyde substrate; 220,000 tested, 7.3% active; Potency, µM (doses to about 75.3 µM), without a hit: at the highest dose activity, negative = inhibition, usual class: inhibitors;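 note: potency is the fitted concentration of half-maximal effect; plate controls were no enzyme wells and a reference inhibitor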
Target sequence (P00352 whole entry, looked up): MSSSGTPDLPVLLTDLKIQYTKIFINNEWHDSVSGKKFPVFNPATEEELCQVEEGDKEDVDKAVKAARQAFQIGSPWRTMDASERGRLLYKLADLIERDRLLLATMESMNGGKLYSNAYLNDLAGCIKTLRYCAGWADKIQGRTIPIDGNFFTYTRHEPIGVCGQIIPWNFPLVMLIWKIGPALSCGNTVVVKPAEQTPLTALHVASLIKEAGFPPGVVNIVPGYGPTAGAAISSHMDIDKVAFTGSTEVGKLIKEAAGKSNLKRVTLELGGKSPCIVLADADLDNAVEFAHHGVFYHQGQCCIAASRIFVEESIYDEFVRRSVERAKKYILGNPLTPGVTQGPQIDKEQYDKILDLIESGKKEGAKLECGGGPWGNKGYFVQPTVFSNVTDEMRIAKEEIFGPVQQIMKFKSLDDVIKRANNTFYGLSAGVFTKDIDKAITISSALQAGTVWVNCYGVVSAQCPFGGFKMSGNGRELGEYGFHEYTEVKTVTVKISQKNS
* = called active by the depositor; ? = inconclusive; · = no result given; [ ] = remark or other dose. This is a sample that favours compounds with a hit; in the whole collection about 11% have one here. Unless noted, calls come from the whole dose curve; as a rule, active = well fitted inhibition curve with a large enough effect (not every such curve was filed as active); inconclusive = small, poorly fitted or top-dose-only effect, or another doubt; inactive = no such curve, though single readings can be large or run the other way. Unless noted, % is set by controls: 0 for no effect and ±100 for the full control effect.

SMILES	PNC assembly inh	HPGD inh	ALDH1A1 inh
CCNc1ccc(S(=O)(=O)N(C)C)cc1NCC(=O)Nc1ccc(Br)cc1F	?	-22%	-1%
CCOC(=O)c1c(C)c(C(=O)N2CCN(c3ccccc3)CC2)c(C)n1C	·	·	-4%
CCN(CC)c1ccc(NC(=O)COC(=O)c2ccc3ccccc3n2)cc1	35	-27%	-11%
N#C/C(=C(/O)CN1CCN(c2ccccc2F)CC1)c1nc(-c2ccc(Cl)cc2)cs1	2	-9%	15%
Cc1cccc(NC(=O)Cn2c(O)c(N=NC(=O)c3ccccc3O)c3ccccc32)c1	-12	-7%	13µM*
COc1ccc(CCNC(=O)C(=O)NCCOc2ccccc2)cc1OC	?	-15%	4µM*
COC(=O)c1cnc(Oc2ccc(NC(=O)NC(=O)c3ccccc3Cl)cc2)cc1C(F)(F)F	·	·	11%
CCOC(=O)C1CCCN(C(=O)c2ccc(CNc3c(N4CCC(C)CC4)c(=O)c3=O)cc2)C1 (stereo not drawn)	9	10µM*	?
Oc1ccc(Cl)cc1C1=NNC(c2ccc(Cl)cc2)C1 (stereo not drawn)	-28	?	?
O=S(=O)(NC1CCCCCC1)c1cccc2cccnc12	4	-1%	14µM*
CSCCn1c(C(C)(C)C)cc(C(=O)O)c1C	·	·	-1%
COc1ccc(-c2cc(CNC(=O)CCl)on2)cc1	42	-6%	?
C[C@@H](Oc1ccc(Oc2cnc3ccc(Cl)cc3n2)cc1)C(=O)O	·	18µM*	?
CCOc1ccc(-n2c(C)nc(O)c2N=Nc2ccccc2)cc1	·	·	-17%
CCOC(=O)/C(C#N)=C1\CC2CCC1(C)C2(C)C (stereo not drawn)	·	·	13µM*
COc1cccc(-c2nc(-c3ccccn3)no2)c1OC	-84*	-24%	?
Cc1ccc(S(=O)(=O)NCC2CCC(C(=O)NCc3ccco3)CC2)cc1 (stereo not drawn)	8	-16%	2.8µM*
CCCCN(c1ccccc1)S(=O)(=O)c1ccc2c(c1)CCN2C(=O)CCC(=O)O	-83*	-13%	7%
COC(=O)C1Cc2ccccc2CN1C(=O)CCl (stereo not drawn)	·	·	0.4µM*
Cc1nc(C)n(CC(O)COc2ccc3c(c2)CCC3)n1 (stereo not drawn)	?	-9%	-12%
c1coc(-c2nc3ccccc3nc2-c2ccco2)c1	10	?	?
C=C(C)CSc1nc2ccccc2[nH]1	32	?	3%
CCCCN(C(=O)CNC(=O)c1ccco1)C(C(=O)NC1CCCCC1)c1ccc(OC)cc1OC (stereo not drawn)	0	-6%	8%
CCn1cc(/C=N\NC(=O)c2ccccc2Cl)cn1	3	-12%	-14%
CCOC(=O)c1nnn(-c2nonc2N)c1-c1ccc(F)cc1	·	·	-6%
SMILES	PNC assembly inh	HPGD inh	ALDH1A1 inh
COC(=O)c1nnc(C(=O)NCc2ccccc2)c2[nH]c3ccc(OC)cc3c12	·	-1%	-3%
COC(=O)c1c(C)[nH]c(C)c1C(=O)c1ccccc1Cc1ccccc1	·	-3%	-7%
N#Cc1cccc(-c2nc(NCCN3CCOCC3)c3ccccc3n2)c1	·	·	18µM*
CCCNC(=O)OC[C@@H]1O[C@H](CCO/N=C\c2ccc(C(=O)N3[C@H](c4ccc(C)cc4)[C@@H](C)CC[C@H]3C(=O)OC)cc2)C=C[C@@H]1Oc1ccc(OC)cc1	·	·	-5%[13.5 µM]
COc1cc2c(cc1OC)C(Nc1ccccc1)=NC(C)(C)C2	4	-9%	5%
O=C1CCCN1CCCNC(=S)Nc1ccc(Nc2ccccc2)cc1	·	·	14µM*
CCOC(=O)C1(CCCc2ccccc2)CCN(C(=O)CCN2CCCCC2=O)CC1	·	·	4.5µM*
CCN1C(=O)C2C(C1=O)N1C(c3cccs3)C3C(=O)N(CC)C(=O)C3N1C2c1cccs1 (stereo not drawn)	16	-3%	5%
Nc1ccc(OCc2ccco2)cc1	·	·	-6%
CCn1cc([N+](=O)[O-])c(C(=O)N2N=C3/C(=C/c4cccs4)CCCC3C2c2cccs2)n1 (stereo not drawn)	29	?	3%
O=C(CSc1ccc(-c2ccccc2)nn1)N1CCCCC1	·	·	-3%
CCOC(=O)c1cc(CC)sc1NC(=O)c1cc(OC)c(OC)c(OC)c1	14	?	?
O=C1/C(=C/c2ccccn2)SC(=S)N1N1CCOCC1	·	·	4.5µM*
CC(=O)N1CCC2(CC1)CN(Cc1ccc(C#N)cc1)C2	·	-10%	-3%
O=C(NC(Cc1ccccc1)c1nc2ccccc2[nH]1)C1CC(=O)N(c2ccc3c(c2)OCCO3)C1 (stereo not drawn)	-18	-13%	10µM*
CCO[C@@H]1OC(C(=O)NCc2nc3ccccc3[nH]2)=C[C@H](C)[C@H]1CCCO	·	·	2%
Cc1ccc(C(=O)NCC(=O)Nc2ccccc2C(F)(F)F)cc1	39	-11%	20%
c1cn(C23CC4CC(CC(C4)C2)C3)cn1	?	-5%	-8%
COc1cccc(/C=C2\C(=O)N(c3cccc(C)c3)C(=O)c3ccccc32)c1	?	4µM*	?
Brc1ccc(CSc2nnc(-c3ccco3)o2)cc1	16	25µM*	-6%
C/C(Cn1nc([N+](=O)[O-])cc1C)=N\NC(=O)COc1c(Cl)cc(Cl)cc1Cl	?	-5%	-9%
Cc1cc(C)c2c(CN3CCN(Cc4ccc5c(c4)OCO5)CC3)cc(=O)oc2c1	4	-28%	13µM*
Cc1cc(/C=N/NC(=O)Cn2c3ccccc3c(=O)c3ccccc32)c(C)n1-c1ccccc1	84	?	?
Cc1cccc(CNc2nc(-c3ccccc3CN(C)C)nc3ccccc23)c1	·	-6%	-3%
O=C(CSc1ccc(-c2ccccn2)nn1)NCc1ccc(F)cc1	·	·	-1%
SMILES	PNC assembly inh	HPGD inh	ALDH1A1 inh
O=C(Nc1ccccc1Cl)c1cccc(COc2cc(Cl)ccc2Cl)c1	17	?	3%
COc1ccc(CN(C2CCCCC2C)S(=O)(=O)c2ccc(S(=O)(=O)N(C)C)cc2)cc1OC (stereo not drawn)	?	-13%	3.5µM*
COc1cccc(Nc2n[nH]c(=S)s2)c1	?	10µM*	3.5µM*
Cc1cccc(N2C(=O)CC(N3CCN(c4cccc(C(F)(F)F)c4)CC3)C2=O)c1 (stereo not drawn)	32	-20%	28µM*
COc1cccc(OC)c1C(=O)Nc1ccc2c(c1)Cc1ccccc1-2	·	·	5%
CSc1nc(O)c(/C=C2\C=Nc3ccccc32)[nH]1	-4	?	?
Cc1[nH]c(-c2ccco2)nc1C(=O)O	50	-6%	-1%
O=C(O)CCNc1ccc2c(c1)OCCO2	-13	-11%	?
Cc1cccc(CN2CCc3c(OCC(=O)NCc4ccco4)cccc3C2=O)c1	-26	-30%	22µM*
Fc1ccc(-n2[nH]nnc2=S)cc1N1CCCC1	-19	18µM*	14µM*
CNc1ccc(Br)cc(C(=O)/C=C/c2cc(OC)ccc2OC)c1=O	18	?	?
Cn1c(=O)c2c(nc(SCCN3CCCCC3)n2Cc2ccc(Cl)cc2)n(C)c1=O	?	-2%	7%
C#CCn1c(=NC(=O)CSCC(=O)N2CCOCC2)sc2ccccc21	56	-13%	-16%
CC1=NNC(=O)/C1=C\c1cn(-c2ccccc2)nc1-c1cccs1	-6	16µM*	?
CC(=O)c1c(C)[nH]c(C(=O)OCC(=O)Nc2ncc(Cl)c(C)c2Cl)c1C	-100*	-7%	-8%
CCOC(=O)C1=C(CC)OC(N)=C(C#N)C1c1ccc(OC)c(OC)c1OC (stereo not drawn)	·	·	9%
Cc1cc2cc(CN(CC3CCCO3)C(=O)c3cnccn3)c(=O)[nH]c2cc1C (stereo not drawn)	-17	-12%	?
C=C(C)C1CC=C(C)/C(=N/NC(=O)c2ccoc2C)C1 (stereo not drawn)	23	1%	-4%
CC(C)(CNS(C)(=O)=O)SCc1ccc(Cl)cc1	·	·	-5%
COc1ccc(NC(=O)CN(C)S(=O)(=O)c2ccc3c(c2)CCC(=O)N3)c(OC)c1	-17	-6%	-1%
CCOC(=O)c1sc(NC(=O)c2ccco2)nc1-c1ccccc1	-5	-12%	-2%
